Experiments:
Details in all cases: Compound Concentration (nM):1000
CDK3 = system: CDK3
CDK4-cyclinD1 = system: CDK4-cyclinD1
CDK4-cyclinD3 = system: CDK4-cyclinD3
CDK4 = system: CDK4
CDK5 = system: CDK5
CDK7 = system: CDK7
CDK8 = system: CDK8
CDK9 = system: CDK9
CDKL1 = system: CDKL1
CDKL2 = system: CDKL2
CDKL3 = system: CDKL3
CDKL5 = system: CDKL5
CHEK1 = system: CHEK1
CHEK2 = system: CHEK2
CIT = system: CIT
CLK1 = system: CLK1
CLK2 = system: CLK2
CLK3 = system: CLK3
CLK4 = system: CLK4
CSF1R-autoinhibited = system: CSF1R-autoinhibited
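Further: KINOMEscan scanMAX binding as percent activity remaining versus control; lower means stronger binding.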

SMILES	Percent Control (CDK3)	Percent Control (CDK4-cyclinD1)	Percent Control (CDK4-cyclinD3)	Percent Control (CDK4)	Percent Control (CDK5)	Percent Control (CDK7)	Percent Control (CDK8)	Percent Control (CDK9)	Percent Control (CDKL1)	Percent Control (CDKL2)	Percent Control (CDKL3)	Percent Control (CDKL5)	Percent Control (CHEK1)	Percent Control (CHEK2)	Percent Control (CIT)	Percent Control (CLK1)	Percent Control (CLK2)	Percent Control (CLK3)	Percent Control (CLK4)	Percent Control (CSF1R-autoinhibited)
COc1cc(N2CCN(C(C)C)CC2)ccc1Nc1nc(Nc2ccc(F)cc2C(=O)NC[C@@H](O)CO)c2cc[nH]c2n1 [GSK1392956A]	100%	85%	100%	89%	100%	93%	100%	100%	100%	100%	100%	43%	94%	0.2%	80%	1.6%	2.6%	77%	7.5%	100%
COc1cc(C=NNc2ncnc3c2cnn3-c2ccccc2)ccc1O [GW513184X]	97%	89%	81%	100%	64%	4%	100%	100%	80%	22%	100%	100%	100%	97%	96%	48%	83%	82%	60%	100%
COc1cc2ncnc(Nc3ccc4c(cnn4Cc4ccccc4)c3)c2cc1OC.Cl [GW282449A]	100%	100%	100%	100%	100%	100%	100%	100%	100%	95%	100%	55%	100%	0%	100%	100%	100%	100%	100%	100%
NS(=O)(=O)c1ccc(N/N=C2\C(=O)Nc3ccc(C(=O)NCCc4c[nH]cn4)cc32)cc1 [GW300660X]	100%	12%	30%	100%	100%	33%	100%	100%	55%	100%	100%	36%	100%	64%	100%	72%	5.5%	100%	76%	90%
Nc1ncnc2occ(-c3ccc(NC(=O)Nc4cc(C(F)(F)F)ccc4F)cc3)c12 [GW770249X]	39%	96%	100%	100%	63%	4.4%	0%	70%	93%	31%	13%	100%	100%	96%	44%	41%	100%	100%	57%	25%
CCS(=O)(=O)c1ccc(OC)c(Nc2ncc(-c3cccc(OC)c3)o2)c1 [GW580509X]	100%	93%	93%	99%	100%	84%	100%	100%	98%	98%	100%	59%	100%	100%	100%	6.9%	3.9%	71%	15%	43%
COc1cccc(-n2ncc3c(N/N=C/c4ccncc4)ncnc32)c1 [GW784752X]	100%	49%	72%	93%	90%	8.1%	100%	100%	51%	46%	46%	5.1%	100%	87%	86%	42%	61%	100%	45%	96%
O=C(Nc1n[nH]c2nc(-c3ccc(O)cc3)c(Br)cc12)C1CC1 [SB-725317]	16%	2.5%	4.4%	100%	100%	19%	100%	95%	98%	60%	100%	37%	100%	100%	51%	100%	95%	100%	100%	96%
NS(=O)(=O)c1ccc(N/N=C2\C(=O)Nc3ccc(-c4cnco4)cc32)cc1 [GW276655]	47%	29%	31%	94%	81%	32%	100%	93%	39%	49%	37%	16%	100%	93%	79%	36%	24%	100%	37%	88%
COc1ccccc1-c1cc(/C=C2\C(=O)Nc3ncc(Br)cc32)cc(Br)c1O [GW442130X]	100%	88%	95%	100%	99%	89%	71%	97%	100%	96%	93%	88%	100%	79%	89%	100%	67%	84%	85%	100%
C/C(Nc1ccc(S(N)(=O)=O)cc1)=C1/C(=O)Nc2ccccc21 [GW335962X]	100%	29%	64%	100%	100%	74%	78%	100%	85%	82%	94%	100%	93%	51%	86%	98%	78%	98%	100%	40%
Cl.c1ccc(Cc2nc3ccc(Nc4ncnc5ccccc45)cc3[nH]2)cc1 [GR269666A]	100%	93%	100%	93%	100%	100%	88%	100%	100%	100%	100%	59%	100%	94%	100%	91%	93%	100%	100%	100%
COc1cc(C)c(N(C)C(=O)CN(C)C)cc1Nc1nc(Nc2cccc(F)c2C(N)=O)c2cc[nH]c2n1 [GSK2219385]	92%	89%	100%	90%	100%	73%	100%	100%	79%	100%	100%	44%	92%	69%	100%	54%	58%	91%	67%	100%
COc1cc(/C=N/Nc2ncnc3[nH]ncc23)ccc1O [GW578748X]	100%	79%	100%	92%	84%	70%	83%	100%	52%	100%	97%	100%	7%	51%	83%	19%	29%	85%	50%	56%
COc1cc2ncn(-c3cc(O[C@H](C)c4ccccc4Cl)c(C(N)=O)s3)c2cc1OC [GSK237701A]	100%	81%	100%	86%	100%	76%	48%	100%	94%	86%	76%	100%	100%	100%	100%	81%	90%	77%	68%	70%
C[C@@H](Oc1cc(-n2cnc3ccc(OC4CCN(C)CC4)cc32)sc1C(N)=O)c1ccccc1Cl [GSK579289A]	90%	100%	69%	94%	100%	70%	100%	100%	53%	100%	100%	100%	90%	100%	78%	62%	88%	87%	95%	73%
NS(=O)(=O)c1ccc(Nc2ncc(-c3ccccc3)o2)cc1 [GW572399X]	100%	60%	88%	95%	100%	21%	93%	100%	80%	65%	100%	100%	100%	100%	100%	100%	100%	100%	100%	58%
CN(C)CCNC(=O)Nc1ccc(N(C)c2ccnc(Nc3ccc(CS(C)(=O)=O)cc3)n2)cc1.Cl [GW830900A]	100%	81%	100%	97%	85%	65%	75%	98%	88%	28%	100%	100%	100%	93%	100%	85%	94%	99%	100%	41%
Cl.O=C(Nc1ccc(Oc2ccc3[nH]c(NC(=O)c4ccco4)nc3c2)cc1)Nc1cc(C(F)(F)F)ccc1F [GW683134A]	100%	100%	100%	100%	100%	12%	100%	100%	77%	6.5%	100%	100%	88%	97%	0.4%	47%	89%	100%	44%	79%
CN(C)c1cc2c(Nc3ccc4c(cnn4Cc4ccccc4)c3)ncnc2cn1 [GW282974X]	100%	81%	84%	89%	39%	82%	100%	100%	75%	100%	100%	40%	85%	2.9%	79%	75%	86%	100%	100%	100%
O=C1Nc2ccc(C(=O)c3ccco3)cc2C1=Cc1cc(Cl)c(O)c(Cl)c1 [GW406108X]	100%	78%	94%	94%	89%	76%	80%	100%	88%	100%	100%	100%	100%	42%	89%	3.3%	0.1%	6.2%	12%	61%
Cl.O=C(Nc1ccc(Oc2ccc3[nH]c(NC(=O)c4ccccc4)nc3c2)cc1)Nc1cc(C(F)(F)F)ccc1F [GW709042A]	100%	92%	100%	84%	100%	32%	54%	81%	92%	69%	96%	100%	96%	100%	0%	44%	100%	100%	79%	79%
